Experiment [1] deals with XIP peptide (Xip251-270) binding. Put plainly: XIP fragment 251-270 binding compounds – biochemical, small-molecule microarray, fluorescence 635/667 nm, 0.1 µg/mL protein, primary screen (AID 1182). To be noted: fluorescent protein binding, 635 nm, higher = more signal, called active from +8 up or from −8 down.
Experiment [2] concerns XIP peptide (Xip251-270). Put plainly: compounds binding XIP fragment 251-270 – biochemical, small-molecule microarray, fluorescence 635/667 nm, 0.5 µg/mL protein, primary screen (AID 1183). The conditions noted are these: fluorescence 635 nm, higher = more signal.
Experiment [3] is described as follows: blood-stage malaria parasite viability loss – strain 3D7, DAPI fluorescence, 100 nL, primary screen (AID 1184).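 Note: parasites grown inside human red blood cells in medium with human serum.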 To be noted: P. falciparum 3D7 growth, 3 d, higher = more signal.
The target in experiment [4] is Homeobox protein Hox-A13 (Mus musculus) (UniProt Q62424). Put plainly: disruptors of Hoxa13 oligonucleotide interaction – biochemical, fluorescence polarization, labeled oligonucleotide, primary screen (AID 1185). The conditions noted are these: Hoxa13:DNA binding, 15 min, higher = more signal, called active from +8 up or from −8 down. Background: Fluorescence polarisation rises when a labelled molecule tumbles more slowly, as on binding a larger partner.

Activity calls are given as the source filed them.

Sequence of Homeobox protein Hox-A13 (Mus musculus) (Q62424 whole entry, looked up): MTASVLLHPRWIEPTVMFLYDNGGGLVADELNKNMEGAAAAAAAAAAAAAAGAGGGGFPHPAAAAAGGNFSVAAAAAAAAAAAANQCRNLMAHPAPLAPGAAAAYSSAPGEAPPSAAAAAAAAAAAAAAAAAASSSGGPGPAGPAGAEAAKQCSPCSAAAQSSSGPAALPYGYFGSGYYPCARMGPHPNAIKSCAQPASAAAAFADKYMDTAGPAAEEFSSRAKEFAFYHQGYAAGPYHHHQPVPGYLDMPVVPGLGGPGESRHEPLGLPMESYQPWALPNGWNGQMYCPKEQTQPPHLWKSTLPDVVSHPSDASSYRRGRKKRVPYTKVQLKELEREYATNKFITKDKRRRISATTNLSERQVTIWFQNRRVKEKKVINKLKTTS

`CC(C)(C)N1C(=O)[C@H]2[C@H]3[C@H](O)[C@H](O)CC(=NO[C@@H]4O[C@H](CO)[C@@H](O)[C@H](O)[C@H]4O)[C@H]3CC[C@H]2C1=O`: the composite z-score in experiment [1] was 0.0127 (inactive); in experiment [2], 0.271. The z-score in experiment [3] was -1.62; in experiment [4], -4.08 (inactive).
On the same counts, the results for `O=C(NN=C1C[C@@H](O)[C@@H](O)[C@@H]2[C@@H]3C(=O)N(C[C@@H]4CCCO4)C(=O)[C@@H]3CC[C@@H]12)OCc1ccccc1` are 1.77 (inactive), 0.126, 0.263 and 0.756 (inactive).
On the same counts, the results for `CC(C)(C)N1C(=O)[C@H]2[C@H]3[C@H](O)[C@H](O)CC(=O)[C@@H]3CC[C@H]2C1=O` are -0.138 (inactive), 0.419, -0.507 and -0.472 (inactive).
Regarding `COC(=O)CC=C[C@@H](C)[C@@H](C=NO[C@H](C)c1cn([C@H](CO)Cc2ccccc2)nn1)OC`, the composite z-score in experiment [1] was 0.312 (inactive); in experiment [2], 0.367. Also, the z-score in experiment [3] was -0.866; in experiment [4], -1.89 (inactive).
On the same counts, the results for `CCOC(=O)[C@H](CC(C)C)NC(=O)CCC1CC(OC(=O)NCCc2ccc(F)cc2)CC2(CCCC(COC(=O)NCCOc3ccccc3)O2)O1` (stereo partly drawn) are 0.679 (inactive), 0.31, -2.02 and -6.97 (inactive).
In the same order, the values of `COC(=O)CC=C[C@@H](C)[C@@H](C=NO[C@@H](C)c1cn([C@H](CO)Cc2ccccc2)nn1)NS(=O)(=O)c1ccc(C)cc1` are -0.294 (inactive), 0.464, 0.281 and -4.93 (inactive).
On the same counts, the results for `CC(C)=CCCC(C)=CCON=C1C[C@@H](O)[C@@H](O)[C@@H]2[C@@H]3C(=O)N(C[C@@H]4CCCO4)C(=O)[C@@H]3CC[C@H]12` are 0.243 (inactive), 0.378, -0.0721 and -3.8 (inactive).
Consider `COC(=O)CC=C[C@@H](C)[C@@H](C=NO[C@H](C)c1cn([C@@H]2COC[C@H]2O)nn1)NS(=O)(=O)c1ccc(C)cc1`, for which the composite z-score was -0.362 (inactive) in experiment [1] and 0.486 in experiment [2]. Moreover, the z-score in experiment [3] is 0.781; in experiment [4] it was -1.63 (inactive).
On the same counts, the results for `CCOC(=O)[C@H](Cc1ccccc1)NC(=O)OC1CC(CCC2CC(CC)=NO2)OC2(CCCC(COC(=O)NCCC(C)C)O2)C1` (stereo partly drawn) are 0.654 (inactive), 0.527, -1.04 and -5.07 (inactive).
In the same order, the values of `COC(=O)CC=C[C@@H](C)[C@@H](C=NOCC[C@@H]1C=C[C@H](OC(C)=O)[C@@H](COC(C)=O)O1)NS(=O)(=O)c1ccc(C)cc1` are 0.412 (inactive), 0.303, 0.0783 and -5.32 (inactive).
`CC(C)CON=C1C[C@@H](O)[C@@H](O)[C@@H]2[C@@H]3C(=O)N(Cc4ccc5c(c4)OCO5)C(=O)[C@@H]3CC[C@H]12`: the values for the composite z-score in experiment [1] and in experiment [2] were 0.798 (inactive) and 0.202, respectively. Also, the z-score in experiment [3] was -0.613; in experiment [4] it was -3.41 (inactive).
Consider `CC(=O)OC[C@H]1OC(ON=CC[C@@H]2C=C[C@H](OC(C)=O)[C@@H](COC(C)=O)O2)[C@H](OC(C)=O)[C@@H](OC(C)=O)[C@@H]1OC(C)=O` (stereo partly drawn), for which the composite z-score is -0.476 (inactive) in experiment [1] and 0.0849 in experiment [2]. The z-score in experiment [3] was 0.728; in experiment [4], -2.22 (inactive).
In the same order, the values of `C#CCCCON=C1[C@H]2CCn3c(=O)n(C)c(=O)n3[C@H]2[C@H](O)[C@@H]2O[C@H]12` are -0.158 (inactive), 0.442, 0.275 and 0.292 (inactive).
In the same order, the values of `COc1cccc([C@@H]2Oc3ccc(OC)cc3C(=O)[C@H]2O)c1` are 0.565 (inactive), 0.65, -1.09 and -0.169 (inactive).
In the same order, the values of `C[C@@H]1CC[C@H]2C(=O)O[C@@H](COc3ccc(C(C)(C)C)cc3)CN2[C@@H]1c1ccc(Br)cc1` are 0.286 (inactive), 0.0087, 0.093 and 0.347 (inactive).
Turning to `O=C1OCCC=C1C(O)CCc1ccccc1` (stereo not drawn), the values for the composite z-score in experiment [1] and in experiment [2] were 0.321 (inactive) and 0.716, respectively. Further, the z-score in experiment [3] was -0.542; in experiment [4], -0.295 (inactive).
Turning to `O=C(NN=C1C[C@@H](O)[C@@H](O)[C@@H]2[C@@H]3C(=O)N(C[C@@H]4CCCO4)C(=O)[C@@H]3CC[C@H]12)OCc1ccccc1`, the composite z-score is -0.526 (inactive) in experiment [1] and -0.314 in experiment [2]. In addition, the z-score was 0.0837 in experiment [3] and 0.901 (inactive) in experiment [4].
On the same counts, the results for `C=CC[C@@H]1C=C[C@H](ON=C2[C@H]3CCn4c(=O)n(-c5ccccc5)c(=O)n4[C@H]3[C@H](O)[C@@H]3O[C@H]23)[C@@H](CO)O1` are 0.372 (inactive), 0.287, -0.605 and -2.05 (inactive).
In the same order, the values of `CCN1C(=O)[C@H]2[C@H]3[C@H](O)[C@H](O)CC(=NO[C@@H](C)c4cn([C@H](CO)Cc5ccccc5)nn4)[C@@H]3CC[C@H]2C1=O` are 1.13 (inactive), 0.814, 0.032 and -2.02 (inactive).
In the same order, the values of `O=C1C2=CC[C@H]3C(=O)N(c4cccc(Oc5ccccc5)c4)C(=O)[C@H]3[C@H]2[C@H](O)[C@@H]2O[C@H]12` are -0.0743 (inactive), 0.182, 0.86 and -2.99 (inactive).
Turning to `COc1ccc(O[C@H]2C=C[C@@H](c3ccccc3)O[C@@H]2CON=C(C)CCN2CCc3nc(-c4ccccc4)c(-c4ccccc4)cc3C2)cc1`, the composite z-score in experiment [1] was 0.276 (inactive); in experiment [2], 0.445. The z-score in experiment [3] is -0.553; in experiment [4], -1.81 (inactive).
In the same order, the values of `CO[C@@H]1COC(=O)CC=C[C@H](C)[C@H](OC)COC(=O)[C@H](C)NC(=O)CC=C[C@H]1C` are -0.436 (inactive), 0.82, -0.382 and 0.189 (inactive).

These data come from PubChem BioAssay.
